Bioassay records from PubChem BioAssay.
The sample as a whole holds a higher share of hits than the screen did.
miR-122 inh = miR-122 suppressors via Renilla sensor increase, primary screen, cell-based, Huh7 psiCHECK-miR122, Renilla luciferase, single point. 48 h. activation, % at 12.5 µM. 340,000 compounds, 0.14% hits;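 active = mean activation of 30% or more, with every replicate also reaching 30%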;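 also: 0% = median of neutral control wells and 100% = median of positive control wells; higher luciferase signal means stronger suppression of miR-122 activity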
An asterisk follows results filed as active.

SMILES | miR-122 inh
Cc1nnc(NC(=O)CSc2nc(C(C)C)nc3sc(C)c(C)c23)s1 | 55*
C[C@H]1CN([C@@H](C)CO)C(=O)c2cc(-c3cccc(C#N)c3)cnc2O[C@H]1CN(C)Cc1ccccc1 | 6
C[C@@H]1CN([C@H](C)CO)S(=O)(=O)c2ccc(C3=CCCCC3)cc2O[C@H]1CN(C)S(C)(=O)=O | 6
CCCNC(=O)N(C)C[C@@H]1Oc2ncc(C#CCC(C)C)cc2C(=O)N([C@H](C)CO)C[C@H]1C | 7
C[C@H]1CN([C@@H](C)CO)C(=O)c2cc(-c3cccc(C#N)c3)cnc2O[C@@H]1CN(C)C | -1
C[C@@H]1CN([C@H](C)CO)C(=O)c2cc(/C=C/c3ccccc3)cnc2O[C@@H]1CN(C)C(=O)C1CCOCC1 | -1
C[C@H]1CN([C@@H](C)CO)C(=O)c2cc(C#CCc3ccccc3)cnc2O[C@@H]1CN(C)C(=O)C1CCCCC1 | -1
Cc1ccc(N(Cc2ccco2)C(=O)c2ccc(N3CCCCC3)c([N+](=O)[O-])c2)cc1 | -165
Cc1ccc(-c2cnc3c(c2)C(=O)N([C@@H](C)CO)C[C@H](C)[C@H](CN(C)C(=O)c2ccncc2)O3)cc1 | 0
C[C@@H]1CN([C@H](C)CO)C(=O)c2cc(C#Cc3ccc(F)cc3)cnc2O[C@@H]1CN(C)C(=O)c1ccccc1F | 9
CCCC(O)C#Cc1cnc2c(c1)C(=O)N([C@H](C)CO)C[C@H](C)[C@H](CN(C)C)O2 (some centres not stated) | 2
CCC(=O)Nc1ccc2c(c1)C(=O)N(C)C[C@H](OC)[C@H](C)CN(Cc1ccccc1OC)[C@@H](C)CO2 | 0
C[C@@H]1CN([C@@H](C)CO)S(=O)(=O)c2ccc(-c3ccc(C#N)cc3)cc2O[C@@H]1CN(C)C(=O)C1CC1 | -23
C[C@H]1CN([C@@H](C)CO)C(=O)c2cccc(NC(=O)C3CC3)c2O[C@@H]1CN(C)Cc1ccc(C(F)(F)F)cc1 | -113
C/C=C/c1ccc2c(c1)O[C@H](CN(C)C(=O)CC1CC1)[C@H](C)CN([C@H](C)CO)S2(=O)=O | 1
C[C@H](CO)N1C[C@H](C)[C@@H](CN(C)S(C)(=O)=O)Oc2cc(C#Cc3ccccc3)ccc2S1(=O)=O | -130
c1ccc(CCCNCCCn2cnc3c(OCc4ccccc4)ncnc32)cc1 | 34*
C[C@@H]1CN([C@@H](C)CO)C(=O)c2cc(-c3cccc(C(=O)N(C)C)c3)cnc2O[C@@H]1CN(C)S(=O)(=O)c1ccc(F)cc1 | 2
C[C@H](CO)N1C[C@H](C)[C@@H](CN(C)Cc2ccc(F)cc2)Oc2cc(C#Cc3ccccn3)ccc2S1(=O)=O | -24
COc1ccc(S(=O)(=O)N(C)C[C@H]2Oc3ccc(NC(=O)Nc4ccc(C(F)(F)F)cc4)cc3C(=O)N([C@@H](C)CO)C[C@H]2C)cc1 | -111
CCOc1cc(NC(=O)c2ccccn2)c(OCC)cc1NC(=O)c1ccc(Cl)cc1 | 34*
COc1cccc(CN(C(=O)Cc2c[nH]c3ccccc23)C(C(=O)NC2CCCCC2)c2cccs2)c1 (configuration not stated) | -240
CCCC#Cc1cnc2c(c1)C(=O)N([C@H](C)CO)C[C@H](C)[C@@H](CN(C)C(=O)C1CC1)O2 | -10
C[C@@H]1CN([C@H](C)CO)S(=O)(=O)c2ccc(C#Cc3ccccc3)cc2O[C@H]1CN(C)C(=O)Nc1ccccc1 | -1
C[C@@H]1CN([C@H](C)CO)C(=O)c2cc(C#Cc3cccc(F)c3)cnc2O[C@@H]1CN(C)CC1CCOCC1 | 0
SMILES | miR-122 inh
C[C@H]1CN([C@@H](C)CO)S(=O)(=O)c2ccc(-c3cccc(C#N)c3)cc2O[C@H]1CN(C)C(=O)Nc1ccccc1F | -4
CC(C)NC(=O)N(C)C[C@H]1Oc2cc(-c3ccccc3)ccc2S(=O)(=O)N([C@@H](C)CO)C[C@H]1C | 4
C[C@@H]1CN([C@H](C)CO)C(=O)c2cc(-c3ccc(F)cc3)cnc2O[C@H]1CN(C)Cc1cccnc1 | -2
COCC(=O)N(C)C[C@@H]1Oc2cc(-c3cccc(F)c3)ccc2S(=O)(=O)N([C@H](C)CO)C[C@H]1C | -3
C[C@@H]1CN([C@H](C)CO)C(=O)c2cc(C#Cc3cccc(F)c3)cnc2O[C@H]1CN(C)CC1CCOCC1 | 0
COC(=O)c1cc(=O)n2c(-c3ccc(OC)cc3)csc2n1 | 38*
C[C@H]1CN([C@@H](C)CO)C(=O)c2cccc(NC(=O)Nc3ccc4c(c3)OCO4)c2O[C@@H]1CN(C)CC1CCCCC1 | -97
C[C@@H]1CN([C@@H](C)CO)S(=O)(=O)c2ccc(-c3cccc(C#N)c3)cc2O[C@H]1CN(C)C(=O)Nc1ccccc1F | 1
C/C=C/c1ccc2c(c1)O[C@H](CN(C)C(=O)c1cnccn1)[C@H](C)CN([C@@H](C)CO)S2(=O)=O | 44*
CO[C@H]1CN(C)C(=O)c2ccc(NC(=O)Nc3ccccc3)cc2OC[C@@H](C)N(C(C)=O)C[C@H]1C | -2
C[C@H]1CN([C@@H](C)CO)S(=O)(=O)c2ccc(C#Cc3ccc(F)cc3)cc2O[C@@H]1CN(C)S(=O)(=O)c1cn(C)cn1 | -44
CC(=O)N(C)C[C@@H]1Oc2cc(C#C[C@H](C)O)ccc2S(=O)(=O)N([C@@H](C)CO)C[C@@H]1C | -1
Cc1ccc(-c2cnc3c(c2)C(=O)N([C@@H](C)CO)C[C@H](C)[C@H](CN(C)C(=O)Cc2cccnc2)O3)cc1 | 10
C[C@H]1CN([C@@H](C)CO)S(=O)(=O)c2ccc(C3=CCCCC3)cc2O[C@H]1CN(C)C(=O)CC1CC1 | 7
COc1ccc(NS(=O)(=O)c2cccc(NC(=O)COc3ccccc3[N+](=O)[O-])c2)cc1 | -146
C[C@@H]1CN([C@H](C)CO)C(=O)c2cc(NC(=O)Nc3cccc4ccccc34)ccc2O[C@@H]1CN(C)C(=O)Nc1ccccc1 | -90
COc1ccc(NS(=O)(=O)c2ccc3ccccc3c2)c2ncccc12 | -104
CC(C)CC#Cc1ccc2c(c1)O[C@H](CN(C)C(=O)c1ccccc1)[C@@H](C)CN([C@@H](C)CO)S2(=O)=O | -40
NC(=O)C1CCN(C2=C(Cl)C(=O)c3ccccc3C2=O)CC1 | 70*
CC(C)CC#Cc1cnc2c(c1)C(=O)N([C@H](C)CO)C[C@@H](C)[C@H](CN(C)C(=O)NC1CCCC1)O2 | -3
C[C@@H]1CN([C@@H](C)CO)C(=O)c2cc(NC(=O)Nc3ccc(C(F)(F)F)cc3)ccc2O[C@@H]1CN(C)CC1CCCCC1 | 40*
C[C@H](CO)N1C[C@H](C)[C@@H](CN(C)CC2CCOCC2)Oc2ncc(C#Cc3ccccn3)cc2C1=O | 5
COc1ccccc1NC(=O)N(C)C[C@@H]1Oc2ncc(C#CCC(C)C)cc2C(=O)N([C@H](C)CO)C[C@H]1C | -4
COc1ccc(C(C)(C)C)cc1NS(=O)(=O)c1cccc2cccnc12 | -117
CNC[C@@H]1Oc2ncc(-c3ccc(C#N)cc3)cc2C(=O)N([C@H](C)CO)C[C@@H]1C | 4
SMILES | miR-122 inh
C[C@@H]1CN([C@H](C)CO)S(=O)(=O)c2ccc(Br)cc2O[C@@H]1CN(C)C(=O)CC1CC1 | -18
CCCC#Cc1cnc2c(c1)C(=O)N([C@H](C)CO)C[C@@H](C)[C@@H](CN(C)C(=O)C1CC1)O2 | 1
C[C@H]1CN([C@@H](C)CO)S(=O)(=O)c2ccc(-c3ccccc3)cc2O[C@@H]1CN(C)Cc1ccccc1C(=O)O | -26
C/C=C/c1ccc2c(c1)O[C@@H](CN(C)C(=O)CC1CC1)[C@H](C)CN([C@@H](C)CO)S2(=O)=O | 5
CCC(=O)N1[C@H](CN(C)C(C)=O)[C@H](c2ccc(-c3cccnc3)cc2)[C@@H]1CO | 43*
C[C@H](CO)N1C[C@H](C)[C@@H](CN(C)S(C)(=O)=O)Oc2cc(C3=CCCCC3)ccc2S1(=O)=O | -13
